The values below come from PubChem BioAssay (NCI).

Among the test systems are SK-MEL-2 melanoma; EKVX NSCLC; SN12C renal; UO-31 renal; TK-10 renal; A498 renal; CCRF-CEM leukemia; MOLT-4 leukemia; SR leukemia; RPMI-8226 leukemia; OVCAR-8 ovarian; OVCAR-5 ovarian; OVCAR-4 ovarian; SK-OV-3 ovarian; IGROV1 ovarian; OVCAR-3 ovarian; HS 578T breast; NCI/ADR-RES ovarian.
Holding throughout (experiment): NCI-60 one-dose screen, 48 h (100 = growth as untreated, 0 = no growth, -100 = all killed)
Conditions in all cases: 10 µM unless noted

This is part of a sample that, as a whole, favours compounds with a hit. Of some 83,000 tested, about 20% had one in any assay.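 Treatment: one concentration, 48 hours, 96-well format. Scoring: percent growth, with anything below 10 considered active.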 Unmarked numbers belong to inactive results. Activity calls are given as the source filed them.

With `COc1cc(-c2cccc([N+](=O)[O-])c2)c(-c2nc(-c3ccccc3)c(-c3ccccc3)n2C2CC2)cc1OC`, the growth with SK-MEL-2 melanoma is 57.6%; in the test on EKVX NSCLC, 57.2%; in the test on SN12C renal it was 75.1%; with UO-31 renal it was 37.7%; with TK-10 renal it was 66.2%; in the test with A498 renal, 77.6%. The growth is 48.1% with CCRF-CEM leukemia; 25.9% in the test with MOLT-4 leukemia; 57.2% in the test on SR leukemia; 10.8% in the test on RPMI-8226 leukemia; 62.8% in the test on OVCAR-8 ovarian; 87.3% with OVCAR-5 ovarian. The growth with OVCAR-4 ovarian is 62.2%; with SK-OV-3 ovarian it was 80%; in the test on IGROV1 ovarian, 78.5%; with OVCAR-3 ovarian it was 66.5%; in the test on HS 578T breast it was 83.4%; with NCI/ADR-RES ovarian, 62%.

Consider `CCOC(=O)c1c(C)[nH]c(C(=O)CCC(=O)OC)c1C`, for which the growth in the test with SK-MEL-2 melanoma is 83.1%; with EKVX NSCLC, 95.2%; with SN12C renal, 110%; in the test with UO-31 renal, 92.7%; with TK-10 renal, 84.3%; with A498 renal, 119%. The growth is 93% in the test on MOLT-4 leukemia; 92.5% in the test on SR leukemia; 95.8% in the test on RPMI-8226 leukemia; 103% in the test with OVCAR-8 ovarian; 100% in the test with OVCAR-5 ovarian; 107% in the test on OVCAR-4 ovarian. For the same molecule, the growth with SK-OV-3 ovarian is 101%; with IGROV1 ovarian, 104%; in the test on OVCAR-3 ovarian it was 105%; in the test on HS 578T breast, 124%; with NCI/ADR-RES ovarian, 97.9%.

Take `CCOC(=O)c1c(C)nc2c(c1N)/C(=C/c1ccc(OC)cc1)C(=O)N2Cc1ccc(F)cc1`: the growth with SK-MEL-2 melanoma was -27.5% (active); in the test with EKVX NSCLC it was 9.23% (active); in the test on SN12C renal, -40% (active); in the test with UO-31 renal, -38.4% (active); in the test on TK-10 renal it was -70.8% (active); with A498 renal, -44.2% (active). The growth with CCRF-CEM leukemia was -5.4% (active); with MOLT-4 leukemia, 1.64% (active); in the test on SR leukemia, 1.71% (active); in the test with RPMI-8226 leukemia, -17.2% (active); with OVCAR-8 ovarian, 8.74% (active); in the test with OVCAR-5 ovarian, -45.2% (active). In addition, the growth in the test on OVCAR-4 ovarian was 20.9%; in the test on SK-OV-3 ovarian, 9.64% (active); with IGROV1 ovarian it was -9.78% (active); in the test with NCI/ADR-RES ovarian, 15.1%.

For the molecule `CC(c1ccc(-n2cccn2)cc1)c1cnc(N2CCc3ccc(C(N)=O)cc3C2)s1` (stereo not given), the growth in the test on SK-MEL-2 melanoma was 51.7%; in the test with EKVX NSCLC it was 54.3%; in the test on SN12C renal, 86.9%; in the test on UO-31 renal, 51.8%; in the test with TK-10 renal, 68.6%; in the test on A498 renal, 81%. Besides, the growth is 33.4% in the test with CCRF-CEM leukemia; 8.64% (active) in the test on MOLT-4 leukemia; 53.5% with SR leukemia; 34.5% in the test on RPMI-8226 leukemia; 34.9% in the test with OVCAR-8 ovarian; 92.8% in the test on OVCAR-5 ovarian. For the same molecule, the growth in the test with OVCAR-4 ovarian is 42%; in the test with SK-OV-3 ovarian, 68.6%; in the test on IGROV1 ovarian, 79.8%; in the test on OVCAR-3 ovarian, 71.5%; with HS 578T breast, 100%; in the test with NCI/ADR-RES ovarian it was 32.1%.

For the molecule `COc1cccc(CCC2CCCN(c3cc(C)nc(N)n3)C2)c1` (stereo not given), the growth is 29.1% in the test on SK-MEL-2 melanoma; 41.4% in the test on EKVX NSCLC; 34.1% with SN12C renal; 35.7% in the test with UO-31 renal; 37.5% with TK-10 renal; -2.99% (active) in the test with A498 renal. The growth is 25.7% in the test with CCRF-CEM leukemia; 27.5% with MOLT-4 leukemia; 26.7% in the test on SR leukemia; 18.4% in the test with RPMI-8226 leukemia; 24.4% in the test with OVCAR-8 ovarian; 33.9% in the test with OVCAR-5 ovarian. Moreover, the growth is 52.2% in the test on OVCAR-4 ovarian; 40.5% with SK-OV-3 ovarian; 31.3% in the test on IGROV1 ovarian; 11.4% in the test on OVCAR-3 ovarian; 56.8% in the test on HS 578T breast; 6.21% (active) in the test on NCI/ADR-RES ovarian.

Take `CCN(CC)CCOC(=O)N1c2ccccc2Sc2ccccc21`: the growth was 97.9% in the test on SK-MEL-2 melanoma; 106% in the test with EKVX NSCLC; 101% with SN12C renal; 87.9% with UO-31 renal; 88.2% with TK-10 renal; 97.1% in the test on A498 renal. In addition, the growth is 69.1% with CCRF-CEM leukemia; 96.1% in the test with MOLT-4 leukemia; 98.6% in the test with SR leukemia; 85.6% with RPMI-8226 leukemia; 101% in the test with OVCAR-8 ovarian; 101% in the test on OVCAR-5 ovarian. The growth with OVCAR-4 ovarian is 101%; with SK-OV-3 ovarian, 98%; in the test with IGROV1 ovarian, 94.1%; in the test with OVCAR-3 ovarian, 107%; in the test with HS 578T breast it was 91.7%; with NCI/ADR-RES ovarian it was 96.1%.

Take `COc1cc2c(cc1OC)-c1ccc3cc4c(cc3c1N(CCN(C)C)C2)OCO4`: the growth in the test on SK-MEL-2 melanoma was 36%; in the test on EKVX NSCLC it was 25.4%; in the test with SN12C renal, 0.583% (active); with UO-31 renal, 24.2%; in the test on TK-10 renal, 16.6%; in the test with A498 renal it was -33.8% (active). Further, the growth in the test with CCRF-CEM leukemia was -1.03% (active); in the test with MOLT-4 leukemia it was 0.14% (active); in the test on SR leukemia, 1.13% (active); in the test with RPMI-8226 leukemia, -41.1% (active); with OVCAR-5 ovarian it was 8.24% (active); with OVCAR-4 ovarian, 26.7%. The growth is -21.2% (active) in the test with SK-OV-3 ovarian; -31.2% (active) in the test with IGROV1 ovarian; 8.78% (active) in the test with OVCAR-3 ovarian; -2.39% (active) in the test with HS 578T breast; 72.3% with NCI/ADR-RES ovarian.

Regarding `C=CCN1C(=O)[C@]2(SC1=S)[C@H](c1cccc(Cl)c1)CN(C)[C@]21C(=O)NC2C=CC(Cl)=C[C@H]21` (stereo not given in full), the growth is 44.2% with SK-MEL-2 melanoma; 38.4% in the test with EKVX NSCLC; -53.6% (active) in the test with SN12C renal; -41.2% (active) in the test with UO-31 renal; 70.9% in the test with TK-10 renal; 76.8% in the test with A498 renal. The growth with CCRF-CEM leukemia was 4.67% (active); with MOLT-4 leukemia it was -17.7% (active); in the test on SR leukemia, -22.6% (active); in the test with RPMI-8226 leukemia, -5.81% (active); with OVCAR-8 ovarian it was 56%; in the test on OVCAR-5 ovarian it was 80.5%. Moreover, the growth in the test with OVCAR-4 ovarian is 49.4%; with SK-OV-3 ovarian, 58%; in the test on IGROV1 ovarian it was 48.3%; with OVCAR-3 ovarian, 38.4%; in the test on HS 578T breast, 56%; with NCI/ADR-RES ovarian it was 38.7%.

Turning to `O=S(=O)(Cc1ccccc1)c1nc2ccccc2s1`, the growth in the test on SK-MEL-2 melanoma was 57.7%; in the test with EKVX NSCLC, 99.3%; with SN12C renal it was 35.5%; with UO-31 renal it was 49.9%; in the test on TK-10 renal, 98%; with A498 renal, 111%. In addition, the growth in the test on CCRF-CEM leukemia was 15.4%; in the test on MOLT-4 leukemia, 14.1%; in the test on SR leukemia, 17%; in the test with RPMI-8226 leukemia it was 20.4%; with OVCAR-8 ovarian, 88.8%; in the test with OVCAR-5 ovarian, 102%. Also, the growth was 63.7% in the test on OVCAR-4 ovarian, 101% in the test on SK-OV-3 ovarian and 96.5% with NCI/ADR-RES ovarian.
